# Screens as filed in PubChem.
# LASV entry inh – blocks Lassa virus binding to or entry into cells; Potency, µM (doses to about 37.9 µM), inactives show at the highest dose activity change, negative = inhibition, most hits filed as inhibitors; actives 1.2% (n = 300,000); Lassa virus pseudotype entry inhibition, cell reporter; calls by dose curve; tested in HEK293 cells; further: potency means the concentration at half of the fitted maximal effect; on the % scale 0 is the no-effect control and ±100 the full control effect; nearly all actives have a fitted effect of over 50% in size
# CHX counter – counter-screen hit for Shiga toxin inhibitors, cycloheximide; cell reporter, cycloheximide protein synthesis inhibition counterscreen; max response, %; actives 12% (n = 300,000); AID 2314; in the data active means max response mostly above about 13%, no sharp cut-off; inactive means mostly below about 14%; further: read at 38.3 µM for the half of the compounds with a filed dose; 0% is about no effect
# MARV entry inh – Marburg virus entry inhibition; Marburg virus pseudotyped entry inhibition, cell reporter; Potency, µM (doses to about 37.8 µM), for the others: at the top dose activity change, negative = inhibition, usual class: inhibitors; actives 1.8% (n = 300,000); calls by dose curve; tested in HEK293 cells; further: potency means the concentration at half of the fitted maximal effect; on the % scale 0 is the no-effect control and ±100 the full control effect
# Shiga inhibitor – Shiga toxin inhibition | Vero cells, Shiga toxin protein synthesis inhibition reporter | inhibition, % at 38.7 µM | actives 9.2% (n = 290,000); in the data active means inhibition mostly above about 28%, no sharp cut-off; inactive means mostly below about 43%; further: 0% is about no effect
# Pf growth 96h – P. falciparum growth inhibition at 96 hour, primary screen for plastid delayed-death inhibitors. P. falciparum luciferase reporter growth, 96 h. Potency, µM (top dose mostly 28.7 µM), for inactives: top-dose activity change, negative = inhibition, most hits filed as inhibitors. actives 6.9% (n = 320,000); further: potency means the concentration at half of the fitted maximal effect; on the % scale 0 is the no-effect control and ±100 the full control effect
#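 Two-generation exposure (96 h) targets delayed-death phenotype. Reporter parasites carrying integrated firefly luciferase, in red cells at 2% hematocrit and 0.05% parasitemia final, kept at 37 C, 5% CO2; luminescence loss indicates inhibition.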
# Pf growth 48h – inhibits P. falciparum growth in the first generation, 48 h | Potency, µM (top dose mostly 28.7 µM), for inactives: at the highest dose activity change, negative = inhibition, hits mostly inhibitors | P. falciparum luciferase growth in erythrocytes, 48 h | AID 504832 | actives 5.9% (n = 310,000); further: potency means the concentration at half of the fitted maximal effect; on the % scale 0 is the no-effect control and ±100 the full control effect
#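 Luminescence readout; reporter = integrated firefly luciferase in P. falciparum. RBC culture at 2% hematocrit, 0.1% parasitemia final, 37 C/5% CO2; decreased signal taken as growth inhibition.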
# * hit, by the source's call; u = inconclusive; x = not tested or not shown; + = active, no number; [ ] = remark or other dose. This is a sample that favours compounds with a hit; in the whole collection about 19% have one here. Unless noted, the call rests on the fitted dose curve; in most records, active means well fitted inhibition curve with a large enough effect; inconclusive means small, poorly fitted or top-dose-only effect, or another doubt; inactive means no such curve, though single readings can be large or run the other way.
SMILES,LASV entry inh,CHX counter,MARV entry inh,Shiga inhibitor,Pf growth 96h,Pf growth 48h
COc1ccc(NC(=O)C(CCS(C)(=O)=O)NC(C)=O)cc1 (configuration not stated),-2%,-2,u,-4,14%,12%
CCCS(=O)(=O)Nc1cccc(-c2cn3c(n2)SCC3)c1,x,-2,x,-3,14%,-7%
COC(=O)c1nc(N)sc1-c1ccccc1,-3%,-1,-9%,14,9.3µM*,14%
CCCc1nc2oc3ccccc3c(=O)c2c(=O)n1-c1ccc(C)cc1,x,36*,x,66*,1%,26%
O=C(NCc1ccco1)c1ccc(Cn2c(=O)c3ccccc3n(Cc3cccc(F)c3)c2=O)cc1,-30%,5,u,21,x,x
O=C(O)C1CC=CCC1C(=O)Nc1ccc2c(c1)CCC2 (configuration not stated),x,-2,x,23,14%,6%
CN(C)c1ccc(-c2nc3ccccn3c2/N=C/c2ccc(Br)cc2)cc1,7.1µM*,46*,u,80,-54%,u
COc1ccc(-c2nc(C#N)c(NCCc3ccccc3)o2)cc1OC,u,22*,-20%,50,x,13%
Cc1ccc(CSC2=NCCN2C(=O)c2ccco2)cc1,3%,16,30%,8,u,13%
CCOC(=O)CC(NC(=O)c1cc2cc(Br)cc(OC)c2oc1=O)c1ccc(OC)cc1 (configuration not stated),16%[46.1 µM],x,3%[46.1 µM],x,x,x
OC1(c2ccc(OC(F)F)cc2)CSC(=Nc2cccnc2)N1C1CC1 (configuration not stated),u,4,3.5µM*,48,u,u
CCN1CCN(CCCNC(=O)c2cc3c(=O)[nH]c4ccccc4c3s2)CC1,u,-5,u,-4,10µM*,x
Cc1cccc2c1N(C(=O)c1ccco1)C(C)(C)c1ssc(=S)c1-2,13%,-2,u,-6,5.2µM*,u
Cc1nn(-c2ccccc2Cl)c(Cl)c1/C=N/Nc1cccc(C(=O)O)c1,u,64*,u,70*,101%,42%
CCOc1ccc(-c2csc3nc[nH]c(=O)c23)cc1,12%[46.1 µM],30*,18%[46.1 µM],110*,u,0%
Cc1nc2ccccc2n1C1CCN(Cc2nnnn2CCc2ccccc2)CC1,-25%,-2,u,-18,x,13µM*
CCO[C@H]1OC(C(=O)N2CCN(Cc3ccc4c(c3)OCO4)CC2)=C[C@@H](c2cn(C(C)=O)c3ccccc23)[C@@H]1CCCO,x,2,x,-15,7.4µM*,1µM*
C=CCC1(CC=C)CCCN1C(=O)c1cc(COc2cccc(C(F)(F)F)c2)on1,u,9,10µM*,-1,u,u
Cc1n[nH]c(=S)n1/N=C/c1ccccc1OCc1ccc(Cl)cc1,29%,18,16%,12,35%,35%
O=C(CSCc1ccccc1Cl)N/N=C/c1ccco1,1%,13,4%,46,13µM*,16%
Cc1ccc(Cc2c(C)c(C#N)c3[nH]c4ccccc4n3c2=O)cc1,x,-1,x,-3,u,u
Cc1ccc(OCCNC(=O)c2ccccc2F)cc1,2%,21*,32%,40*,-5%,-5%
O=C(Cc1csc(-c2ccccc2)n1)NCc1ccc(F)cc1,-4%,-1,-9%,4,-9%,9%
CCN(Cc1ccncc1)Cc1ccc(OC)cc1OC,x,1,x,13,-18%,-2%
O=[N+]([O-])c1nn(-c2ccc3c(c2)OCCO3)n(O)c1=Nc1ccccc1,7.1µM*,142*,1.5µM*,168*,-8%,u
SMILES,LASV entry inh,CHX counter,MARV entry inh,Shiga inhibitor,Pf growth 96h,Pf growth 48h
COc1cc(NC(=O)CS(=O)(=O)c2ccc(C)cc2)cc(OC)c1OC,1%,-1,-8%[46.1 µM],-6,x,3%
CCC(CC)C(=O)N(CCc1ccc(OC)cc1)Cc1nc2ccccc2c(=O)[nH]1,u,-9,u,-19,12µM*,x
Cn1cc(C2=C(c3cn(CCCSC(=N)N)c4ccccc34)C(=O)NC2=O)c2ccccc21,x,-8,x,-19,x,x
Nc1ccc(C(=O)Oc2ccccc2)c(O)c1,x,x,x,x,29%,68%
CCOc1ccccc1-c1ccc(C(=O)O)s1,x,44*,x,+,x,x
Cc1cc(C)c(S(=O)(=O)Nc2ccc3c4c(cccc24)CC3)c(C)c1,1µM*,5,u,24,u,u
CCOC(=O)/C(C#N)=N/Nc1c(C)n(C)n(-c2ccccc2)c1=O,-25%[46.1 µM],-6,7%[46.1 µM],15,u,-25%
CN(CC(=O)Nc1cccc(C(F)(F)F)c1)Cc1ccccc1,-17%,4,-6%[46.1 µM],14,22%,7%
O=C(Cc1cccs1)N1CCN(c2ccc(F)cc2)CC1,u,-2,16%,-5,u,-21%
CC(=O)c1ccc(NC(=O)c2ccccc2-c2ccccc2C(=O)O)cc1,-14%[46.1 µM],-4,1%[46.1 µM],42,4.7µM*,0%
COc1ccc(N2CCN(C(=O)c3ccccc3N(C)S(=O)(=O)c3ccc(C)cc3)CC2)cc1,-24%,0,-3%,-9,10µM*,u
COc1cc(-c2nnn(Cc3ccccc3C)n2)cc(OC)c1OC,x,-1,x,-2,6%,-16%
CC(=O)c1cccc(NC(=S)NNC(=O)c2ccc(C)c([N+](=O)[O-])c2)c1,x,-2,x,-12,-4%,3%
COc1ccc(Cl)c2c1[nH]c1nc(SCc3cccnc3)nnc12,1%,10,8%[46.1 µM],21,27%,-4%
CCc1nc2oc3ccccc3c(=O)c2c(=O)n1-c1ccc(C)cc1,17%[46.1 µM],41*,u,64*,428%,161%
CO[C@@]12[C@H](COC(N)=O)C3=C(C(=O)C(C)=C(N)C3=O)N1C[C@@H]1N[C@@H]12,x,x,x,x,5.2µM*,13µM*
O=C(C1COc2ccccc2O1)N(Cc1cccnc1)c1nc2c(Cl)cccc2s1 (configuration not stated),11%[46.1 µM],x,x,x,x,x
O=C(/C=C/c1cccc(Cl)c1)NCc1ccncc1,-2%,1,u,-8,u,16%
COc1cc(C(=O)Nc2ccncc2)c([N+](=O)[O-])cc1OC,7%[46.1 µM],1,u,-5,u,u
Cc1nn(-c2ccccc2)c(C)c1C(=O)OC(C)C(=O)NC1CCCCC1 (configuration not stated),5µM*,x,u,x,x,x
Cc1cccc(C(=O)Nc2ccc(O)cc2)c1,-24%,30*,-21%,37,-7%,69%
CCOC(=O)c1c(-c2ccc(C)o2)csc1NC(=S)NC(=O)c1ccccc1Br,26%[14.3 µM],-1,-18%,-5,7.4µM*,13µM*
O=S(=O)(Nc1ccncc1)c1ccc(Cl)cc1,-20%,-3,u,-8,1%,x
